This is a sample that favours compounds with a hit; in the whole collection about 2.2% have one here.
APP transl inh – APP translation inhibition. SH-SY5Y APP 5'UTR-luciferase reporter, luminescence. inhibition, % at 2 µM. hit rate 0.82% among 190,000. AID 1285;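 active = inhibition above a set limit, derived from the sample mean plus 3 SD, cut at about 45% in these data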
BaF3 parental – reduces parental Ba/F3 cell viability, JAK2V617F counter-screen | hit rate 1.1% among 220,000 | CellTiter-Glo ATP luminescence | inhibition, % at 5.6 µM;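 active = inhibition above a per-campaign cutoff, the mean inhibition of all tested compounds plus 3 SD, cut at about 27% in these data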
Ba/F3 V617F tox – reduce viability of Ba/F3 cells dependent on JAK2V617F | Ba/F3 EpoR-JAK2V617F viability, ATP luminescence | inhibition, % at 5.6 µM | hit rate 1.1% among 220,000 | AID 1446;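 active = inhibition above the campaign mean plus 3 SD over all tested compounds, cut at about 24% in these data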;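 note: cytokine-independent growth of Ba/F3 cells driven by EpoR plus mutant JAK2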
aSyn 5UTR inh – 5' untranslated region of α-synuclein, MLPCN primary screen. inhibition, % (tested at 7.5 µM). hit rate 0.82% among 300,000. alpha-synuclein 5'UTR reporter, inhibitor activity; in the data active = inhibition above about 60%;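 note: H4 neuroglioblastoma cells stably carrying SNCA 5'UTR luciferase fusion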
IEC-6 tox – IEC-6 cytotoxicity, counter-screen for KLF5 inhibitors; luminescence viability; inhibition, % at 5 µM; hit rate 0.78% among 290,000; AID 1825; in the data active = inhibition above about 22%
KLF5 inhibitor – kruppel-like factor 5 inhibition | inhibition, % at 5 µM | hit rate 0.23% among 290,000 | AID 1700 | DLD-1 KLF5 promoter-luciferase reporter, luminescence;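 active = inhibition above a per-plate limit of that plate's mean compound inhibition plus 3 SD, cut at about 60% in these data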;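 note: higher means less KLF5 promoter-driven luciferase light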
BaF3 parental 2 – reduces parental Ba/F3 viability, JAK2V617F counter-screen; CellTiter-Glo luminescence; cells kept alive by added IL-3; inhibition, % at 5.6 µM; shares compounds with Ba/F3 V617F tox; hit rate 31% among 580;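 active = cell growth inhibition above the hit limit set in the earlier mutant JAK2 cell screen, cut at about 27% in these data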
JAK2V617F confrm – confirmation: loss of viability in JAK2V617F-dependent Ba/F3 cells; shares compounds with Ba/F3 V617F tox; inhibition, % at 5.6 µM; hit rate 66% among 580; Ba/F3 EpoR-JAK2V617F viability, CellTiter-Glo luminescence;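 active = mean inhibition above the hit cutoff derived in the earlier primary screen, cut at about 25% in these data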;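 note: higher means lower luminescence from reduced cell ATP and viability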
Numbers stand for hits; i = inactive; nt = no result shown.

SMILES	APP transl inh	BaF3 parental	Ba/F3 V617F tox	aSyn 5UTR inh	IEC-6 tox	KLF5 inhibitor	BaF3 parental 2	JAK2V617F confrm
CCCC1O[C@@H]2CC3C4CCC5=CC(=O)C=C[C@]5(C)C4C(OC(C)=O)C[C@]3(C)[C@]2(C(=O)COC(C)=O)O1 (some centres undefined)	i	i	25.0	i	i	i	i	27.9
COc1ccc(OC)c(NS(=O)(=O)c2ccc(SC)cc2)c1	i	i	29.7	i	i	i	i	70.3
COc1ccccc1Nc1nc(-c2c(C)nc3ncccn23)cs1	i	i	55	i	i	i	33	59
Cc1nc2scc(-c3ccccc3)c2c(=O)n1N	i	i	i	i	i	i	nt	nt
O=[N+]([O-])c1cc(S(=O)(=O)NCCN2CCOCC2)ccc1Sc1nnnn1-c1ccccc1	i	i	45.8	i	i	i	26.9	95.8
Cc1c(C#N)c(NC(=O)CCl)n(Cc2cccs2)c1C	i	i	36	i	i	i	35	97
Nc1c(C(=O)c2ccccc2)sc2nsc(SCCN3CCOCC3)c12	nt	i	i	i	i	i	nt	nt
COc1ccc(CCC(=O)NCCS(=O)(=O)N2CCN(c3ccccc3OC)CC2)cc1	nt	nt	nt	i	i	i	nt	nt
O=C(CN(C(=O)CNC(=O)c1cccs1)c1ccccc1)NC1CCCCC1	nt	nt	nt	i	i	i	nt	nt
COc1ccccc1N1CCc2c(C)nc3c(OC)cccc3c21	nt	i	45	i	i	i	i	50
N#C/C(=C\c1ccc(O)c(O)c1)S(=O)(=O)c1ccccc1	i	i	24	i	i	i	i	i
COc1cccc(/C=N/NC(=O)c2ccc3nc[nH]c3c2)c1O	nt	i	i	i	i	i	nt	nt
Oc1ccc(/C=C/c2ccnc3ccccc23)cc1	i	i	46.6	i	i	i	i	42.5
Cc1cc(C)cc(NC(=O)CSc2nnc(CN3CCOCC3)n2C)c1	i	i	95	i	i	i	i	i
Cc1c(Cc2ccccc2)c(=O)oc2c(O)c(O)ccc12	i	i	44	i	i	i	i	64
Cc1ccccc1CN1C(=O)CSc2ccc(C(=O)N3CCOCC3)cc21	i	i	33.0	i	i	i	i	i
CC(C)(C)OC(=O)NCCCC[C@H](NC(=O)c1nc[nH]c1C(=O)N1CCN(C(=O)OC(C)(C)C)CC1)C(=O)OC(C)(C)C	i	i	i	i	i	i	nt	nt
O=[N+]([O-])c1ccc2nc(NS(=O)(=O)c3ccc(F)cc3)sc2c1	nt	nt	nt	i	i	i	nt	nt
COCCN(CC(=O)NCC1CCCO1)C(=O)CCC(=O)Nc1cc(C)on1 (centres undefined)	i	i	35	i	i	i	i	i
Cc1ccc(C(=O)Nc2ccc(Cl)cn2)cc1	i	i	i	i	i	i	nt	nt
COCCN(Cc1cc2cc(C)cc(C)c2nc1Cl)C(=O)Nc1ccccc1	i	i	i	i	i	i	nt	nt
COCCN(Cc1cccs1)S(=O)(=O)c1ccc(-c2ccc(=O)[nH]n2)s1	nt	nt	nt	i	i	i	nt	nt
CCC(C)[C@@H](NC(=O)OC(C)(C)C)c1nnc(S(=O)(=O)Cc2cccc(C)c2)o1 (some centres undefined)	i	i	26	i	i	i	i	66
CCCn1c(CN(C)Cc2ccccc2)nc2c1c(=O)n(C)c(=O)n2C	i	i	35	i	i	i	i	58
Cc1nn(Cc2ccc(Cl)cc2Cl)c(C)c1NC(=O)CCl	i	i	30	i	i	i	i	64
SMILES	APP transl inh	BaF3 parental	Ba/F3 V617F tox	aSyn 5UTR inh	IEC-6 tox	KLF5 inhibitor	BaF3 parental 2	JAK2V617F confrm
Cc1ccc(NC(=O)CCC(=O)c2cccs2)nc1	nt	nt	nt	i	nt	nt	nt	nt
Cc1cccn2cc(COc3ccc(-c4ccccc4)cc3)nc12	i	i	48	i	i	i	43	43
CC(C)c1cc(C(=O)N2CCCC(CCC(=O)N3CCN(c4ccccn4)CC3)C2)no1 (centres undefined)	nt	i	32.1	i	i	i	i	i
CCCn1c(SCC(=O)NC2CCCc3ccccc32)n[nH]c1=O (centres undefined)	i	i	57.2	i	i	i	i	i
O=C(c1ccc2c(c1)N(Cc1ccccc1)C(=O)CS2)N1CCOCC1	i	i	i	i	i	i	nt	nt
COc1cccc(/C=C/C(=O)OCC(=O)Nc2ccc(N3CCOCC3)cc2)c1OC	i	i	41.5	i	i	i	i	i
Cc1cccc(S(=O)(=O)NC2CCCCCCC2)c1	nt	nt	nt	i	i	i	nt	nt
COc1ccc(/C=N/NC(=O)c2ccccc2Cl)cc1CSc1nc2ccccc2s1	i	i	i	i	i	i	nt	nt
O=[N+]([O-])c1cc(/C=N/Nc2nc3ccccc3[nH]2)c(O)cc1O	50	i	30	i	i	i	68	81
CCN(C(=O)COC(=O)C1CCN(S(=O)(=O)c2ccc3c(c2)OCCO3)CC1)C1CCCCC1	nt	nt	nt	i	nt	nt	nt	nt
CCOCCOc1cccc(C(=O)NC(c2ccccc2)c2ccccc2)c1	nt	nt	nt	i	i	i	nt	nt
CCOc1ccc(N2CC(O)(c3cccs3)[N+]3=C2CCCC3)cc1 (centres undefined)	i	i	23	i	i	i	31	46
CCCCn1c(N)c(N(CCOC)C(=O)c2sc3cc(F)ccc3c2Cl)c(=O)[nH]c1=O	nt	nt	nt	i	nt	nt	nt	nt
Nc1ccccc1Nc1cccc(C(F)(F)F)c1	i	i	41.9	i	i	i	40.4	92.8
CCCCCCN(C(=O)CCl)c1ccccc1	nt	i	49.3	i	i	i	i	62.7
Cc1ccc(C2=NS(=O)(=O)N(C)C(C(=O)N3CCOCC3)=C2)cc1	nt	nt	nt	i	i	i	nt	nt
O=C(c1ccccc1)C(CCC(CN1CCOCC1)C(=O)c1ccccc1)CN1CCOCC1 (centres undefined)	90	i	44	i	i	i	i	100
C/C(Cl)=C\C[N+](C)(C)CC(=O)OCCc1ccccc1	nt	i	i	i	i	i	nt	nt
CCC/C(=N/NC(=O)c1ccccc1Cl)c1ccccc1	i	i	i	i	i	i	nt	nt
C#CCSc1nsc(SCC#C)c1C#N	i	i	44.9	i	i	i	i	72.2
O=C(Nc1cccc(NC(=O)c2cccs2)c1)c1ccc([N+](=O)[O-])o1	nt	i	39.5	i	64.3	i	i	72.0
O=C(/C=C1\NC2(CCCC2)Cc2ccccc21)C(=O)N/N=C/c1ccc(O)c(O)c1	i	i	45.0	i	i	i	i	95.2
CCCCN(CC)Cc1ccc(CNC(=O)Nc2ccc(Cl)cc2)o1	i	i	47	i	i	i	i	42
CC1(C)CC(=O)c2cnc(NC(=O)CCc3ccccc3)nc2C1	i	i	95	i	i	i	i	i
Cc1ccccc1-c1nn(-c2ccc(F)cc2F)cc1CNCCCN(C)C	i	i	26.1	i	i	i	i	i
CCc1ccc(NC(=S)N(CCCN2CCN(C)CC2)Cc2cccs2)cc1	i	i	i	i	i	i	nt	nt
CCc1nc(N2CCN(C(=S)NCCCOC)CC2)c2c3c(sc2n1)CCCC3	nt	nt	nt	i	i	i	nt	nt
COc1cc2c(cc1OC)CN(C(=O)C1CCC(=O)N(CCCN3CCOCC3)C1)CC2 (centres undefined)	nt	nt	nt	i	i	i	nt	nt

Bioassay records: PubChem BioAssay, several laboratories
